Laboratory results from PubChem BioAssay (NCI).
The panel holds about 83,000 compounds, 20% with a hit somewhere; the sample as a whole holds those more often.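 Testing used 96-well plates and a 48-hour single-concentration exposure. Example: -40 means 40% of the starting cells died.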 Values without a mark were called inactive. How the source made its calls: active means growth percent below 10; inactive means the rest.

Each molecule was assayed on NCI-H322M lung (assay: NCI-60 one-dose screen, 48 h (100 = growth as untreated, 0 = no growth, -100 = all killed)). Settings: 10 µM.
In the case of COc1ccc(C(C)C=O)cc1 (stereo not drawn), the growth is reported as 122%. Molecule CCCNc1ccc(C2=NCCCN2)cc1 has a growth of 88.7%. CC1(C)/C(=C\CO)C2CCC1C2 (stereo not drawn) showed a growth of 103%. With CCC(=O)Oc1ccc(OC)cc1 the growth was 95.5%. For CCOC(=O)C/C(C)=N\O, the growth was 97.9%. With CCCCN(CCCC)CCCO the growth was 136%. With O=C(Nc1ccccc1C(=O)NCC1CC1)c1cccs1 the growth was 126%. CC(=O)Nc1ccc(NC(C)=O)c2c1C(=O)c1ccccc1C2=O showed a growth of 89.1%. With O=C(N/N=C\c1cc(Br)cc(Br)c1O)N/N=C/c1cc(Br)cc(Br)c1O the growth was 42.2%. O=C(O)c1ccc(S(=O)(=O)O)cc1 showed a growth of 98.8%. Work on CCOC(=O)/C(C#N)=C/c1cccc(C)c1 yielded a growth of 95%. O=C(Nc1ccccc1)OCCc1ccccc1 gave a growth of 116%. COCCCNC(=O)c1nnn2c1nc(N)c1cc(Cl)ccc12 was tested, and the growth was 88.9%. With NC(CSC(c1ccccc1)(c1ccccc1)c1ccccc1)C(=O)O (stereo not drawn) the growth was 43.9%. With OCc1cccc2ccccc12 the growth was 121%. CN(C)c1ccc(C(c2ccc(O)cc2)c2ccc(N(C)C)cc2)cc1 was tested, and the growth was 98.4%. Molecule COc1cc2c(cc1OC)[C@H](C(=O)O)[C@@H](c1ccc(OC(C)C)c(OC)c1)N(C)C2=O has a growth of 83.5%. NC(C(=O)O)c1ccc([N+](=O)[O-])cc1 (stereo not drawn) was tested, and the growth was 111%. Molecule Cc1ccc(Cl)cc1NC(=O)N(C)CCO has a growth of 116%. With CCC/C=C(\C)C(C)(C#N)C(=O)OCC (stereo not drawn) the growth was 111%. For COc1cc(/C=C/C(=O)c2ccccc2)cc(OC)c1OC, the growth was 95.5%. O=C1c2ccccc2C(=O)c2c1ccc(C(=O)O)c2[N+](=O)[O-] gave a growth of 105%. Work on CC1=CC(C)(C)NC(=S)N1c1ccc(S(=O)(=O)O)c2cccc(S(=O)(=O)O)c12 yielded a growth of 127%. With COC(=O)Nc1nc2ccc(C(=O)c3ccc(F)cc3)cc2[nH]1 the growth was 40.5%. For C=CC(=O)OCCCCCCCC, the growth was 117%. O=[N+]([O-])c1ccc(Cl)c(S(=O)(=O)O)c1 gave a growth of 136%. CN(C)C(C)(C)CC(C)(C)C showed a growth of 116%. Work on N#CC(=Nc1cccc(F)c1)C1=C(O)c2ccccc2C1=O yielded a growth of 96.3%. Cc1c(O)cnc2nn(-c3ccccc3)c(=N)n12 gave a growth of 114%. O=c1[nH]n(-c2ccccc2)c(=O)cc1Cl gave a growth of 114%. O=C(NCO)c1ccccc1 was tested, and the growth was 91.6%. With COc1cc(CCN=Cc2ccccc2O)c([N+](=O)[O-])cc1OC the growth was 101%. For CC[N+](C)(CC)CCO, the growth was 104%. COc1cc(C(N)=O)cc(OC)c1OC was tested, and the growth was 106%. Work on COC(=O)CCCCC1=CCC2C(=O)C=C(O)C2C1 (stereo not drawn) yielded a growth of 92.4%. CC(C)(C)n1nc(C2CC2)c(Br)c1NC(=O)c1ccccc1F was tested, and the growth was 98.3%. For C=CCNc1nnc(C)s1, the growth was 96.7%. COc1cc(/C=N\Nc2ccccc2)ccc1OC(=O)c1ccccc1 was tested, and the growth was 59.8%. In the case of COC(=O)c1ccc(NC(=O)CCl)cc1, the growth is reported as 95.7%.

The molecules below were run on HOP-62 NSCLC in the same assay as above. Settings: 10 µM.
COc1ccc(C(C)C=O)cc1 (stereo not drawn) showed a growth of 107%. Molecule CCCNc1ccc(C2=NCCCN2)cc1 has a growth of 94.9%. In the case of CC1(C)/C(=C\CO)C2CCC1C2 (stereo not drawn), the growth is reported as 96.8%. CCC(=O)Oc1ccc(OC)cc1 gave a growth of 98%. For CCOC(=O)C/C(C)=N\O, the growth was 90.2%. CCCCN(CCCC)CCCO gave a growth of 106%. For O=C(Nc1ccccc1C(=O)NCC1CC1)c1cccs1, the growth was 103%. CC(=O)Nc1ccc(NC(C)=O)c2c1C(=O)c1ccccc1C2=O showed a growth of 81.9%. O=C(N/N=C\c1cc(Br)cc(Br)c1O)N/N=C/c1cc(Br)cc(Br)c1O gave a growth of 52.8%. O=C(O)c1ccc(S(=O)(=O)O)cc1 gave a growth of 99.3%. In the case of CCOC(=O)/C(C#N)=C/c1cccc(C)c1, the growth is reported as 101%. In the case of O=C(Nc1ccccc1)OCCc1ccccc1, the growth is reported as 103%. Molecule COCCCNC(=O)c1nnn2c1nc(N)c1cc(Cl)ccc12 has a growth of 80.4%. NC(CSC(c1ccccc1)(c1ccccc1)c1ccccc1)C(=O)O (stereo not drawn) was tested, and the growth was 44.5%. In the case of OCc1cccc2ccccc12, the growth is reported as 104%. Molecule CN(C)c1ccc(C(c2ccc(O)cc2)c2ccc(N(C)C)cc2)cc1 has a growth of 99.7%. COc1cc2c(cc1OC)[C@H](C(=O)O)[C@@H](c1ccc(OC(C)C)c(OC)c1)N(C)C2=O gave a growth of 92.4%. Molecule NC(C(=O)O)c1ccc([N+](=O)[O-])cc1 (stereo not drawn) has a growth of 96.5%. Molecule Cc1ccc(Cl)cc1NC(=O)N(C)CCO has a growth of 109%. CCC/C=C(\C)C(C)(C#N)C(=O)OCC (stereo not drawn) showed a growth of 99.1%. COc1cc(/C=C/C(=O)c2ccccc2)cc(OC)c1OC was tested, and the growth was 104%. O=C1c2ccccc2C(=O)c2c1ccc(C(=O)O)c2[N+](=O)[O-] was tested, and the growth was 97.2%. With CC1=CC(C)(C)NC(=S)N1c1ccc(S(=O)(=O)O)c2cccc(S(=O)(=O)O)c12 the growth was 99.5%. For COC(=O)Nc1nc2ccc(C(=O)c3ccc(F)cc3)cc2[nH]1, the growth was 33.1%. Work on C=CC(=O)OCCCCCCCC yielded a growth of 98.4%. Molecule O=[N+]([O-])c1ccc(Cl)c(S(=O)(=O)O)c1 has a growth of 103%. For CN(C)C(C)(C)CC(C)(C)C, the growth was 104%. N#CC(=Nc1cccc(F)c1)C1=C(O)c2ccccc2C1=O gave a growth of 88.4%. Work on Cc1c(O)cnc2nn(-c3ccccc3)c(=N)n12 yielded a growth of 98.3%. In the case of O=c1[nH]n(-c2ccccc2)c(=O)cc1Cl, the growth is reported as 108%. Molecule O=C(NCO)c1ccccc1 has a growth of 97.8%. With COc1cc(CCN=Cc2ccccc2O)c([N+](=O)[O-])cc1OC the growth was 91.9%. Molecule CC[N+](C)(CC)CCO has a growth of 92.6%. Molecule COc1cc(C(N)=O)cc(OC)c1OC has a growth of 99.6%. COC(=O)CCCCC1=CCC2C(=O)C=C(O)C2C1 (stereo not drawn) showed a growth of 91.8%. In the case of CC(C)(C)n1nc(C2CC2)c(Br)c1NC(=O)c1ccccc1F, the growth is reported as 92.5%. C=CCNc1nnc(C)s1 was tested, and the growth was 98.8%. COc1cc(/C=N\Nc2ccccc2)ccc1OC(=O)c1ccccc1 gave a growth of 77.8%. COC(=O)c1ccc(NC(=O)CCl)cc1 gave a growth of 88.5%.
